Measured values taken from ChEMBL document CHEMBL3988442, “University of Dundee, Small-Polar-MMV Screening Library” (2021).
Among all 48,000 compounds or so, about 13,000 (27%) showed an effect of 50% or more. This is one part of the list.

tested on: Wolbachia pipientis; test: Anti-Wolbachia Cell-Based Screen; assay type: functional; parameters: scale not given: in the data most compounds retested in dose-response had high values; conditions: 5 µM

Compared with `O=C(O)C1(Oc2ccc3ccccc3c2)CCN(c2ncccn2)CC1`, `O=c1c2cnc(N3CCOCC3)nc2ccn1-c1ccccc1` is higher in “Percent Effect” value: -9.781% for the first, 4.201% for the second.

Going from `Cc1c[nH]cc1C(=O)N1CCN(CCc2cccs2)CC1` to `CS(=O)(=O)N[C@@H]1CCN(Cc2cccs2)[C@H]1Cc1cccnc1`, the “Percent Effect” value falls from -2.994% to -19.82%.

Compared with `CCC1COCCN1C(=O)CNC(=O)c1ccsc1` (stereo unspecified), `O=C(N[C@]12CC1CN(C(=O)c1ccco1)C2)c1cccc(F)c1` (stereo partly specified) is lower in “Percent Effect” value: -5.336% for the first, -50.8% for the second.

Going from `OCc1ccc(CN2CCC(n3cc(C4CCCCC4)nn3)CC2)o1` to `CC(C)(O)c1cn(C2CCN(C(=O)CCC3CCCC3)CC2)nn1`, the “Percent Effect” value rises from 0.3058% to 7.362%.

Compared with `CCS(=O)(=O)c1ccc(N2CCC(NC(=O)NC(C)CO)CC2)cc1` (stereo unspecified), `NC(=O)c1ccc(OCC(=O)N2CCCC(n3cccn3)C2)cc1` (stereo unspecified) is lower in “Percent Effect” value: 0.3155% for the first, -3.222% for the second.

Compared with `COCCNS(=O)(=O)c1ccc(CNc2ncccc2C#N)cc1`, `COc1cccnc1NC(=O)c1ccc(COCC(F)(F)F)cc1` is higher in “Percent Effect” value: 18.7% for the first, 77.14% for the second.

First: NC(=O)c1cccc(OCC(=O)N2CCCC(n3cccn3)C2)c1 (stereo unspecified)
Second: NC(=O)c1cccc(OCC(=O)N2CCCC(n3ccnc3)C2)c1 (stereo unspecified)
The “Percent Effect” value of the first is lower: -3.677% for the first, 113% for the second.

Compared with `C[C@@H](NC(=O)c1cnccn1)c1c(-c2ccc(Cl)cc2)noc1C(=O)O.Cl`, `CC(NC(=O)c1ccc(=O)n(C)c1)c1ccc(OCC2CC2)c(F)c1` (stereo unspecified) is higher in “Percent Effect” value: -1.348% for the first, 7.042% for the second.

Going from `CCCc1nc(CNc2cc(CS(C)(=O)=O)ccc2Cl)no1` to `COCCn1/c(=N\C(=O)CN(C)S(C)(=O)=O)sc2cc(Cl)ccc21`, the “Percent Effect” value falls from -7.067% to -11.47%.

Compared with `CNC(=O)CCc1cc(C2CCNCC2)nc(C)n1.Cl.Cl`, `Cc1nc(CCC(N)=O)cc(C2CCNCC2)n1` is lower in “Percent Effect” value: 115.3% for the first, 77.84% for the second.

Going from `Cc1nc(NC2CCCCC2)cc(C2CCCNC2)n1.Cl` (stereo unspecified) to `Cc1nc(NC2CCS(=O)(=O)CC2)cc(C2CCCNC2)n1` (stereo unspecified), the “Percent Effect” value falls from 84.03% to 5.772%.

Compared with `Cc1nc(C2CCNCC2)cc(N2CCCC(C(=O)NCCCO)C2)n1` (stereo unspecified), `CNC(=O)C1CCN(c2cc(C3CCNCC3)nc(C)n2)C1` (stereo unspecified) is lower in “Percent Effect” value: 12.53% for the first, 9.34% for the second.

Compared with `Cc1nccc(N[C@H]2CN(CCC(=O)NC3CCCC3)C[C@@H]2C2CC2)n1`, `Cc1nc(CCC(=O)NC2CCC2)cc(C2CCCNC2)n1` (stereo unspecified) is higher in “Percent Effect” value: -19.22% for the first, 108.9% for the second.

Going from `Cc1nc(CCC(=O)NCC(N)=O)cc(C2CCNCC2)n1` to `CC(=O)NC1CCN(c2cc(C3CCNCC3)nc(C)n2)C1` (stereo unspecified), the “Percent Effect” value falls from 128.9% to -6.629%.

Going from `COc1ccc(OCc2cc(C(=O)N3CCC(O)CC3)n[nH]2)c(Cl)c1` to `COc1ccc(CN2CCC(c3nnc(-c4scnc4C)o3)CC2)cc1`, the “Percent Effect” value rises from 8.523% to 115.7%.

Going from `CN(C)S(=O)(=O)N(Cc1cscn1)c1ccccc1` to `Cc1cc(C)n(CC2CN(Cc3cscn3)CCO2)n1` (stereo unspecified), the “Percent Effect” value falls from 6.938% to -9.283%.

First: CCN(CC)c1ccc(NC(=O)N2CCc3sccc3C2)cn1
Second: Cn1cc(C(=O)Nc2cc(F)ccc2OCC2CCCO2)ccc1=O (stereo unspecified)
The “Percent Effect” value of the first is lower: -4.731% for the first, 100.3% for the second.

Compared with `FC(F)(F)CN1CCC(CNc2nc3ccccc3o2)C1` (stereo unspecified), `COc1ccc(-c2nnc([C@H]3CCN(CC(C)(C)C)C3)o2)cc1` is lower in “Percent Effect” value: 19.02% for the first, 4.195% for the second.

Going from `CCN1CCC(CC(=O)N2CCc3sc(C(=O)N(C)C)cc3C2)CC1` to `CC(=O)c1cc(C(=O)N2CCC(CC(C)C)C2)c(=O)[nH]c1C` (stereo unspecified), the “Percent Effect” value rises from -40.78% to 6.103%.

First: CCCc1nnc(SCC(=O)Nc2cc(C(C)(C)C)nn2C)[nH]1
Second: CCc1nc(CN2CCOC(Cn3nc(C)cc3C)C2)no1 (stereo unspecified)
The “Percent Effect” value of the first is lower: 5.759% for the first, 85.61% for the second.

Compared with `CN1N=C(C(=O)Nc2cc(F)ccc2OCC2CCCO2)CCC1=O` (stereo unspecified), `Cn1ccc(C(=O)Nc2cc(F)ccc2OCC2CCCO2)cc1=O` (stereo unspecified) is higher in “Percent Effect” value: 0.7919% for the first, 108.3% for the second.

Compared with `Cn1cccc1C(=O)Nc1cc(F)ccc1OCC1CCCO1` (stereo unspecified), `COc1cccnc1NC(=O)COc1ccc(F)cc1F` is higher in “Percent Effect” value: -3.687% for the first, 10.02% for the second.

First: O=S1(=O)NC(c2ccnc(N3CCCC3)n2)=Nc2ccccc21
Second: O=S1(=O)NC(c2ccnc(N3CCCCC3)n2)=Nc2ccccc21
The “Percent Effect” value of the first is higher: 149.4% for the first, 89.99% for the second.

Compared with `O=C(O)c1ccnc(-c2ccnc(N3CCCCCC3)n2)c1`, `CS(=O)(=O)N1CCN(c2ccnc(N3CCCCC3)n2)CC1` is higher in “Percent Effect” value: -0.3436% for the first, 0.3412% for the second.

First: O=S1(=O)NC(c2ccnc(N3CCOCC3)n2)=Nc2ccccc21
Second: Cc1nn(-c2ccccc2)c(C)c1-c1ccnc(N2CCCOCC2)n1
The “Percent Effect” value of the first is higher: 140.3% for the first, 7.099% for the second.

First: CS(=O)(=O)N1CCN(c2ccnc(N3CCCC3)n2)CC1
Second: Cc1ncsc1-c1nnc(C2CCN(CC3CCCCC3)CC2)o1
The “Percent Effect” value of the first is higher: -2.838% for the first, -4.118% for the second.

Going from `CC(CO)CSc1ncnc2[nH]ncc12` (stereo unspecified) to `CCc1n[nH]c(C2CN(C(=O)c3ncoc3CC)CCO2)n1` (stereo unspecified), the “Percent Effect” value rises from 8.493% to 97.1%.

Compared with `CCC1CN(c2nnc(C)c(C)c2C#N)CCO1` (stereo unspecified), `CCc1nc(CN2CCOC(Cn3nc(C)nc3C)C2)no1` (stereo unspecified) is higher in “Percent Effect” value: -3.23% for the first, 5.512% for the second.

First: CC(C)c1n[nH]c(C2CN(C(=O)C3=COCC3)CCO2)n1 (stereo unspecified)
Second: CCc1ocnc1C(=O)N1CCOC(c2nc(C(C)C)n[nH]2)C1 (stereo unspecified)
The “Percent Effect” value of the first is lower: -4.984% for the first, 114.1% for the second.

First: CCc1nnsc1C(=O)N1CCOC(c2nc(C(C)C)n[nH]2)C1 (stereo unspecified)
Second: CCc1nnsc1C(=O)N1CCOC(c2nc(C)n[nH]2)C1 (stereo unspecified)
The “Percent Effect” value of the first is higher: 112.8% for the first, 12.72% for the second.

Going from `Cc1noc(C)c1CN1C[C@@H]2CC[C@H](C1)N(Cc1cc(F)cc(F)c1)C2` to `Cc1cc(C)n(CC2CN(Cc3noc(C4CC4)n3)CCO2)n1` (stereo unspecified), the “Percent Effect” value rises from 3.369% to 115.4%.

First: N#Cc1ccccc1CN1C[C@@H]2CC[C@H](C1)N(CC1CCC1)C2=O
Second: N#Cc1ccccc1CN1CCCCC1Cn1cncn1 (stereo unspecified)
The “Percent Effect” value of the first is lower: -9.781% for the first, 7.073% for the second.

Compared with `O=C(O)C(F)(F)F.O=C(c1ccncc1)N1CCCn2nnc(COCCO)c2C1`, `O=C(Nc1cc[nH]n1)c1ccc(COCC(F)(F)F)cc1` is higher in “Percent Effect” value: 26.37% for the first, 87.88% for the second.

Going from `CCc1nnc2n1CCN(Cc1noc(-c3cccc(C)c3)n1)C2` to `Cc1cc(C)n(CC2CN(Cc3nc(-c4ccoc4)no3)CCO2)n1` (stereo unspecified), the “Percent Effect” value rises from -12.68% to 9.322%.

First: Cc1ccccc1OCC(O)C(=O)N1CCC2(CC1)CN(C)C(=O)O2 (stereo unspecified)
Second: Cc1ccc2nc(C)c(C)c(C(=O)N3CCC4(CCO4)CC3)c2c1
The “Percent Effect” value of the first is higher: -0.4396% for the first, -9.053% for the second.

Going from `COc1ccc(NC(=O)Cc2c(C)nc3c(c2C)c(=O)[nH]n3C)cn1` to `Cc1n[nH]c(C)c1NC(=O)c1cccc(OCC(F)(F)F)n1`, the “Percent Effect” value falls from 22.04% to 9.795%.

Going from `CC(C)CC(=O)NCc1cccc(OCCN(C)C2CCOCC2)c1` to `O=C1O[C@@H]2CN(C3CCOCC3)C[C@@H]2N1CCc1cccc(Cl)c1`, the “Percent Effect” value rises from -19.6% to -15.11%.

First: c1ccc2sc(NCC3(N4CCOCC4)CCSC3)nc2c1 (stereo unspecified)
Second: c1ccc(-c2nc(CN3CCCC3Cn3cncn3)cs2)cc1 (stereo unspecified)
The “Percent Effect” value of the first is higher: 0.766% for the first, -3.695% for the second.

First: O=C(CC(F)(F)F)NCC(O)c1ccc2ccccc2c1 (stereo unspecified)
Second: Cc1nc(NC(=O)COCC(F)(F)F)ccc1Br
The “Percent Effect” value of the first is lower: -2.994% for the first, 2.547% for the second.

First: COc1ccc(CN2CC[C@H](c3nnc(-c4ccco4)o3)C2)cc1
Second: Cc1ccc(CN2CC[C@H](c3nnc(-c4ccco4)o3)C2)cc1
The “Percent Effect” value of the first is higher: 27.76% for the first, -0.8562% for the second.

Compared with `Cc1ncsc1-c1nnc(C2CCN(Cc3ccccc3)CC2)o1`, `Cc1ncsc1-c1nnc(C2CCN(Cc3ccc(F)cc3)CC2)o1` is lower in “Percent Effect” value: 104.4% for the first, -4.23% for the second.

Going from `Cc1ncsc1-c1nc(CC2CCN(C)CC2)nn1Cc1ccccc1` to `Cc1ncsc1-c1nnc(C2CCN(Cc3ccc(Cl)cc3)CC2)o1`, the “Percent Effect” value rises from -11.92% to 113.6%.

Compared with `COc1ccc2c(c1)CC(C(=O)N(C)Cc1noc3c1CCCC3)CO2` (stereo unspecified), `COc1cccc2c1OCCCN(c1nc(C)nc3c1CCNCC3)C2` is higher in “Percent Effect” value: -16.58% for the first, -7.329% for the second.

Going from `c1cnnc(N2CCC(c3nnc(Cn4ccnc4)n3C3CC3)CC2)c1` to `c1cnn(CC2CN(Cc3noc(C4CC4)n3)CCO2)c1` (stereo unspecified), the “Percent Effect” value rises from -16.04% to -0.1842%.

First: COc1cccnc1NC(=O)COC1CCCC1
Second: CC(=O)N[C@@H]1Cc2ccccc2[C@H]1Nc1cc(C2CC2)ncn1
The “Percent Effect” value of the first is higher: 13.24% for the first, -3.919% for the second.

Going from `CC(C)CC(NC(=O)c1cccc(F)c1F)C(=O)Nc1cc[nH]n1` (stereo unspecified) to `Cc1n[nH]c(NC(=O)c2ccc(COCC(F)(F)F)cc2)c1C`, the “Percent Effect” value rises from -2.094% to 90.05%.

Going from `CN(C)CCN(Cc1ccc(C(F)(F)F)cc1)C(=O)c1cc[nH]n1` to `O=C(NCc1cccnc1)C1=NN(c2ccccc2)C(=O)CN1`, the “Percent Effect” value rises from -18.8% to -0.2289%.

Compared with `CC(C)C(=O)NCCNC(=O)C12CCC(=O)N1c1cc(Cl)ccc1S2` (stereo unspecified), `CCNC(=O)NC(=O)CNC(C)(CC)c1nccs1` (stereo unspecified) is higher in “Percent Effect” value: -7.313% for the first, 7.409% for the second.

First: CCC(=O)N1CCC(NC2CCSCC2)C1 (stereo unspecified)
Second: OCCC1CN(C2CCC2)CCN1C1CCCC1 (stereo unspecified)
The “Percent Effect” value of the first is lower: -15.97% for the first, 7.142% for the second.

Compared with `Cc1cc(C)n(CC2CN(Cc3nc(C)c(C)o3)CCO2)n1` (stereo unspecified), `Cc1cc(C)n(CC2CN(Cc3noc(C)n3)CCO2)n1` (stereo unspecified) is lower in “Percent Effect” value: 127.2% for the first, 98.99% for the second.

Compared with `CCc1n[nH]c(C2CN(Cc3nc(C4CC4)no3)CCO2)n1` (stereo unspecified), `Cc1cc(C)n(CC2CN(Cc3nc(C4CC4)no3)CCO2)n1` (stereo unspecified) is higher in “Percent Effect” value: 14.51% for the first, 104.8% for the second.

Going from `Cc1cc(C)n(CC2CN(Cc3nnsc3Cl)CCO2)n1` (stereo unspecified) to `c1ccc(CN2CCCC2Cn2cncn2)nc1` (stereo unspecified), the “Percent Effect” value falls from 2.291% to -0.04189%.

First: O=C1CC(Nc2ccc3nccnc3n2)CN1c1ccccc1 (stereo unspecified)
Second: c1ccc(-n2ccc(CN3CCCC3Cn3cncn3)n2)cc1 (stereo unspecified)
The “Percent Effect” value of the first is lower: -12.7% for the first, 128.5% for the second.

Going from `Fc1cccc(-n2ccc(CN3CCCCC3Cn3cncn3)n2)c1` (stereo unspecified) to `c1ccc(-n2ccc(CN3CCCCC3Cn3cncn3)n2)cc1` (stereo unspecified), the “Percent Effect” value rises from -7.7% to 140.8%.

Going from `N#Cc1ccc(F)c(CN2CCCC2Cn2cccn2)c1` (stereo unspecified) to `Fc1ccc(CN2CCCC2Cn2cccn2)c2ncccc12` (stereo unspecified), the “Percent Effect” value falls from -3.171% to -3.711%.

`Fc1cccc(-n2ccc(CN3CCCC3Cn3cccn3)n2)c1` (stereo unspecified) was tested, and the “Percent Effect” value was 141.1%.
